Reference: PubChem BioAssay (NCI)
About 83,000 compounds went through this panel and 20% of them were active in at least one assay; those are over-represented in the sample as a whole.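 Activity criterion: percent growth below 10, measured after cells in 96-well plates were exposed to a single compound concentration for 48 hours.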 A number with no mark means an inactive call. Active and inactive are the calls of the source.

Test system: EKVX NSCLC
Assay: NCI-60 one-dose screen, 48 h (100 = growth as untreated, 0 = no growth, -100 = all killed)
Settings: 10 µM unless noted
Method: Growth inhibition of the EKVX human Non-Small Cell Lung tumor cell line is measured as a screen for anti-cancer activity. Cells are grown in 96 well plates and exposed to the test compound for 48 hours. Compounds are tested at a single concentration, which is 10^-5 M for most compounds. The reported endpoint is percent growth (GI% or GIPRCNT), where numbers from 0 - 100% represent growth inhibition, and numbers from -100% - 0 represent cell death. For example, a value of 40 represents 60% growth inhibition. A value of 0 means no net growth occurred over the course of the experiment. A value of -40 indicates 40% of cells at the beginning of the experiment died by the end of the experiment. A value of -100 means all cells are dead at the end of the experiment.
NCI-60 Human Tumor Cell Lines Screen was performed using the standard one-dose NCI protocol, which is described in more detail at https://dtp.cancer.gov/discovery_development/nci-60/default.htm.
Compounds with GIPRCNT values below 10 were considered active. Activity score was based on GIPRCNT using the following formula: […]
Score is 0 for GIPRCNT values of 100 or above, 50 for GIPRCNT values of 0, and 100 for GIPRCNT values of -100.

SMILES	growth
COc1ccc(C(=O)/C=C/Nc2cc(-c3ccccc3)nn2-c2ccccc2)cc1	89.4%
O=C(CN1C(=O)NC2NC(=O)NC21)N/N=C/c1cccc([N+](=O)[O-])c1 (stereo not given)	102%
O=C(O)COc1ccc(F)cc1	103%
COC12C=C/C(=C(/C(=O)OCc3ccccn3)C(=O)CCCCCCCCC3(OC)C=C/C(=C(/C(=O)OCc4ccccn4)C(=O)CCCCCCCC1)O3)O2	-9.9% (active)
CCCCC#Cc1c(I)n(C2OC(CO[Si](C)(C)C(C)(C)C)C3OC(C)(C)OC32)c(=O)[nH]c1=O (stereo not given)	92.2%
O=C(O)/C=C/c1cn(-c2ccccc2)nc1-c1ccc(F)cc1	97.2%
Cc1ccc(-c2nnc(SCc3nc(N)nc(Nc4ccccc4F)n3)n2-c2ccccc2)cc1	94.2%
CC(=O)OCCOc1cc(Cl)c(Cl)cc1Cl	78.4%
O=C(N/N=C/c1ccccc1Cl)c1ccccc1Nc1ccnc(C(F)(F)F)c1	11.7%
C#CCOc1ccc(C2=NN(C)C3N=C(Cl)c4ncn(C)c4N23)cc1OCC#C (stereo not given)	102%
O=C(CNc1ncco1)Nc1ccc(S(=O)(=O)c2ccc(NC(=O)CNc3ncco3)cc2)cc1	50.4%
CC(C)(C)n1cc(-c2ccnc(NCCNS(=O)(=O)c3cccc4ccccc34)c2)c(-c2cccc(O)c2)n1	69.8%
Cc1c2ccncc2c(C)c2c1c1ccccc1n2CCCCCC(=O)O	90.3%
CCOC(=O)/C(=C\c1ccccc1Cl)P(=O)(OCC)OCC	73.1%
CC1=C(C(=O)c2ccccc2)C(c2ccc3c(c2)OCO3)NC(=S)N1 (stereo not given)	73.5%
O=C(O)CCCN1C(=O)CSC1=S	103%
CCN(CC)CCCC(Nc1c2ccc(Cl)cc2nc2ccc(OC)cc12)c1ccncc1 (stereo not given)	87%
Cn1nc(-c2ccc(Cl)cc2)nc2c(=O)n(C)c(=O)nc1-2	-31.2% (active)
Oc1cccc2c1NCCC2	22.3%
O=C(O)/C=C\C(=O)Nc1ccc2c(c1)Cc1cc(F)ccc1-2	90.3%

SMILES	growth
Cc1nn(-c2ccccc2)c(Oc2ccccc2)c1/C=N/NC(=O)Cn1c(=O)sc2ccccc21	33.3%
COc1ccc(-c2cc(-c3ccc(N(C)C)cc3)nc(NC(=O)c3cccnc3)n2)cc1	96.6%
Oc1c(Cl)cc(Cl)c2ccc(CN3CCNCC3)nc12	48.7%
CC(CN)[C@@H]1CC[C@]2(CO)CC[C@]3(C)[C@H](CC[C@@H]4[C@@]5(C)CCC(NCCO)C(C)(C)[C@@H]5CC[C@]43C)[C@@H]12 (stereo not given in full)	73%
CNC1=C([N+](=O)[O-])C(c2ccc(OC)cc2)C(C#N)=C(c2ccc[nH]2)O1 (stereo not given)	99.7%
Cn1cc(-c2nc(-c3c[nH]c4ccncc34)cs2)c2cc(F)ccc21	-75.4% (active)
O=C(Nc1ncc(Cc2ccccc2)s1)c1ccc2c(c1)OCCO2	32.6%
CC(C)n1cc(C2=C(c3cccc4ccccc34)C(=O)NC2=O)c2cc(Br)ccc21	85%
CC(=O)/C(Br)=C/c1ccc(Br)o1	105%
CO[C@]12C=C/C(=C(/C(=O)OCc3cccnc3)C(=O)CCCCCCCC[C@]3(OC)C=C/C(=C(/C(=O)OCc4cccnc4)C(=O)CCCCCCCC1)O3)O2	-53.8% (active)
COc1cc(C(=O)/C=C/c2c(-c3cccs3)nc3sc(C)cn23)cc(OC)c1OC	13.4%
CCCN1C(=O)N(CCC)C2C1NC(=S)N2/N=C/C=C/c1ccccc1OC (stereo not given)	51.5%
CCCN1C2CCC1/C(=C\c1ccc(OC)cc1)C(=O)/C2=C/c1ccc(OC)cc1	77.6%
CN1CCN(Cn2nc(-c3cc(Cl)cc(Cl)c3Cl)oc2=S)CC1	102%
CCOc1ccc(-c2cc(C3(S(=O)(=O)c4ccc(C)cc4)CC=CC3)on2)cc1	68.8%
COc1cc2c(cc1-c1c(C)noc1C)ncc1nc(C3CCOCC3)n(C3CCC(OC(F)F)CC3)c12 (stereo not given)	60.9%
O=c1c2cccc3c(N4CCOCC4)ccc(c32)c2nc3ccccc3n12	38.3%
CN1CCN(CC(=O)N(C)c2ccc(N=C(c3ccccc3)c3c(O)[nH]c4ccc([N+](=O)[O-])cc34)cc2)CC1	94.2%
CSc1nn2c(-c3cc4cc(Br)ccc4oc3=O)ccnc2c1C#N	92.2%
CC(=O)CC(=O)c1ccccc1.[Cu+2]	99.4%
